Source: PubChem
TRPM1 prom inh = MITF TRPM1 promoter inhibition in SK-MEL-5 cells; 330,000 compounds, 0.83% hits; SK-MEL-5 TRPM1 promoter luciferase, 24 h; inhibition, % at 12.5 µM;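 active means mean inhibition across replicates of 60% or more, whatever share of single replicates reaches that level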
EWS-Fli block = EWS/Fli transcriptional activity inhibition; A673 NR0B1-luciferase reporter, viability-normalised; inhibition, % at 12.6 µM; 350,000 compounds, 0.67% hits; AID 651661;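 active means mean inhibition of at least 50% after viability correction, with every replicate also passing that limit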;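 further: firefly luciferase signal divided by Alamar Blue viability fluorescence both relative to DMSO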
PAX8 inh HTS = PAX8 transcriptional activity inhibition; RMG-I TPO-luciferase reporter, SteadyGlo, 24 h; inhibition, % at 12.6 µM; 360,000 compounds, 1.2% hits; AID 652154;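 active means mean replicate inhibition at least 60% with every replicate also reaching 60%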;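 further: luciferase light reporting Pax8 driven TPO promoter activity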
PGC1a acetyl inh = modulators of PGC1a acetylation | AID 651687 | 350,000 compounds, 0.17% hits | U2OS PGC1a acetylation, AlphaScreen anti-acetyl-lysine; with virally co-expressed GCN5 acetyltransferase | inhibition, % at 15.6 µM;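 active means every replicate shows inhibition of at least 40%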
LGR2 inh = inhibitors of bursicon-induced Drosophila LGR2 receptor cAMP signaling; HEK293 LGR2, CRE-luciferase, bursicon-stimulated, 4 h; inhibition, % at 9.99 µM; 380,000 compounds, 0.35% hits; AID 720647;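 active means drop in luminescence signal, shown as inhibition above about 50% in the replicate tests, limit read from the data, passing the limit was not always enough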;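 further: agonist challenge used bursicon conditioned medium at about half maximal strength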
EBV LMP1 NFkB = inhibitors of Epstein-Barr LMP1-induced NF-kappaB reporter; LMP1-induced NF-kappaB luciferase reporter cells, luminescence; inhibition, % at 12.5 µM; 350,000 compounds, 0.69% hits; in the data active means inhibition above about 41%
Hits are given with their value; 0 = inactive; ? = inconclusive; - = not tested or not shown. Most compounds without a hit are left out; they make up all but 2.2% or so of the library.

SMILES	TRPM1 prom inh	EWS-Fli block	PAX8 inh HTS	PGC1a acetyl inh	LGR2 inh	EBV LMP1 NFkB
COc1ccc(NC(=O)Nc2ccc3c(c2)C(=O)N([C@@H](C)CO)C[C@@H](C)[C@H](CN(C)C(=O)NC2CCCCC2)OCCCC[C@@H](C)O3)cc1	-	0	0	0	0	-
O=C(N/N=C/c1ccsc1)c1cc(-c2ccncc2)nc2ccccc12	0	-	0	-	0	0
N=C(N)CCCOc1ccccc1-c1ccccc1	0	0	63	-	0	0
C[C@@H]1CN([C@@H](C)CO)C(=O)c2cc(NC(=O)NC3CCCCC3)ccc2O[C@H]1CN(C)Cc1ccc(C(=O)O)cc1	-	0	0	0	0	-
C[C@@H]1CN([C@@H](C)CO)C(=O)c2cccc(NC(=O)Nc3ccc(F)cc3)c2O[C@H]1CN(C)Cc1ccc(Oc2ccccc2)cc1	-	0	-	0	0	-
CCOc1ccc(-c2c[n+]3c(n2-c2ccccc2)CCCCC3)cc1	0	0	80.1	-	0	0
NNC(=O)c1cc(-c2cccs2)nc2ccccc12	0	0	0	-	0	0
CCC(=O)Nc1c(C)nn(-c2ccc(C)c(C)c2)c1C	0	0	0	0	0	0
CCCCOc1cccc(C(=O)Nc2ccc(NC(=O)c3cccs3)cc2)c1	0	52.7	0	-	0	0
COc1ccc(N/N=C/c2c(C(=O)O)ccc3ccccc23)cc1	-	0	62.2	0	0	68.8
Cc1ccc(C(=O)/C=C/Nc2ccccn2)cc1	70.5	-	-	0	-	68.6
CC(C)(C)c1cc[n+](C2=C([O-])c3ccccc3C(=O)/C2=N\S(=O)(=O)c2ccccc2)cc1	-	0	0	0	0	-
CCC(=O)N1CCN(c2ccc(NC(=O)c3ccc([N+](=O)[O-])o3)cc2)CC1	79.9	53.9	89.8	0	0	0
Brc1ccc(-c2nc(-c3ccccn3)no2)o1	0	-	-	0	75	?
O=C(O)CC(NC(=O)C1c2ccccc2Oc2ccccc21)c1ccc(OC2CCCC2)cc1 (centres undefined)	0	0	121.2	0	0	0
Cc1ccc(C(=O)c2c(C)oc3c2C(=O)C(=O)c2ccccc2-3)cc1	0	-	-	0	-	45.9
C[C@@H]1CN([C@H](C)CO)C(=O)c2cc(NC(=O)C3CCCCC3)ccc2O[C@@H]1CN(C)S(=O)(=O)c1cn(C)cn1	-	0	-	0	0	-
Cc1ccc(S(=O)(=O)Nc2ccc3c(c2)C(=O)N([C@@H](C)CO)C[C@H](C)[C@H](CN(C)Cc2ccc4c(c2)OCO4)OCCCC[C@@H](C)O3)cc1	-	0	0	-	0	-
O=c1oc(Cl)c(Cl)c2ccccc12	89.8	0	0	0	0	0
COc1cccc(C(=O)Nc2sc3c(c2C#N)CCN(C(C)=O)C3)c1	0	60	0	-	0	0
C[C@@H]1CN([C@H](C)CO)C(=O)c2cc(-c3cccnc3)cnc2O[C@H]1CN(C)C(=O)NC1CCCC1	-	0	-	0	0	-
COc1ccccc1CNC(=O)C[C@H]1C=C[C@@H](NC(=O)CN(C)C)[C@H](CO)O1	-	-	-	0	0	-
Cc1ccc(S(=O)(=O)N2C[C@H]3n4c(=O)ccc(=O)n4C[C@H](OC(=O)NCC4CCCCC4)[C@@]3(O)C2)cc1	-	0	73.0	0	0	0
C[C@H]1CN([C@@H](C)CO)S(=O)(=O)c2ccc(C#Cc3ccccn3)cc2O[C@H]1CN(C)Cc1ccccc1	-	0	-	0	0	-
C[C@@H]1CN([C@@H](C)CO)C(=O)Cc2cc(NS(=O)(=O)c3ccccc3)ccc2O[C@H]1CN(C)Cc1ccc(Cl)c(Cl)c1	-	0	113.6	0	0	-
SMILES	TRPM1 prom inh	EWS-Fli block	PAX8 inh HTS	PGC1a acetyl inh	LGR2 inh	EBV LMP1 NFkB
C[C@H]1CN([C@@H](C)CO)C(=O)c2cc(NC(=O)Nc3ccc(F)cc3)ccc2O[C@H]1CN(C)C(=O)Nc1ccc2c(c1)OCO2	-	0	-	0	0	-
CN1CCN(S(=O)(=O)c2ccc(Sc3nnnn3-c3ccccc3)c([N+](=O)[O-])c2)CC1	88	0	0	-	-	0
C[C@@H]1CCCCO[C@@H](CN(C)S(=O)(=O)c2cn(C)cn2)[C@H](C)CN([C@@H](C)CO)C(=O)c2cc(NC(=O)C3CCCCC3)ccc2O1	-	0	0	-	0	-
O=[N+]([O-])c1ccc(Sc2nnnn2-c2ccccc2)c(Cl)c1	0	-	-	0	0	0
C[C@@H]1CN([C@H](C)CO)C(=O)c2cc(/C=C/c3ccccc3)cnc2O[C@H]1CN(C)Cc1ccccc1	-	0	-	0	0	-
COc1ccccc1CNC(=O)C[C@@H]1CC[C@@H]2[C@H](COC[C@@H](O)CN2Cc2ccccc2)O1	-	-	-	0	0	-
O=S(=O)(c1ccc(-c2ccccc2)cc1)N1[C@@H]2CNC[C@H]1C2c1ccc(-c2cccnc2)cc1 (some centres undefined)	-	0	0	0	0	-
COc1cc(NC(=O)c2cccs2)c(C(=O)OCC(=O)c2cc(C)n(-c3ccccc3)c2C)cc1OC	64	-	0	0	60	59
COc1ccc(C(=O)N2CC(=O)Nc3ccccc32)cc1S(=O)(=O)N1CCOCC1	0	0	0	0	0	0
COc1ccccc1-c1cc(NC=O)c2ncc(-c3ccc(S(C)(=O)=O)cc3)n2c1	-	0	63	-	0	-
CC1CCN(S(=O)(=O)c2ccc(Oc3ccc([N+](=O)[O-])cc3)cc2)CC1	0	-	-	54	0	0
O=C(C1CC(Cl)CN1S(=O)(=O)c1ccc(Cl)cc1)N1CCOCC1 (centres undefined)	0	0	0	0	0	0
O=C(N[C@@H]1CC[C@@H](CCNC(=O)C2CCCCC2)O[C@H]1CO)c1ccccn1	-	0	0	0	0	-
O=C(C[C@@H]1CC[C@@H]2[C@H](COC[C@H](O)CN2S(=O)(=O)c2ccc(F)cc2)O1)NCc1ccncn1	-	0	0	0	0	-
Cn1c(C=O)c(C#CC(C)(C)O)c2ccccc21	0	0	74	0	0	0
CCCCC[n+]1ccn(C2=C([O-])c3ccccc3C(=O)/C2=N\S(=O)(=O)c2ccccc2)c1	94	-	0	0	-	0
C[C@H](CO)N1C[C@H](C)[C@H](CN(C)Cc2ccc(Cl)c(Cl)c2)Oc2ccc(NC(=O)CCCCCC(=O)Nc3ccccc3N)cc2C1=O	-	0	-	0	0	-
O=C(C1CC1)N1CC2(C1)[C@H](c1ccccc1)[C@H](CO)N2CCC(F)(F)F	-	0	-	0	0	-
CCN1CCN(CCNC(=O)c2ccc3nc(-c4cccc(C)c4)c(-c4cccc(C)c4)nc3c2)CC1	87	0	0	0	0	0
